The results in this text go back to PubChem BioAssay AID1979 (Broad Institute, 2009).

Hit rate of the full screen: of about 300,000 compounds, about 1,700 (0.57%) were called active. Another 2% or so got no clear call; they are omitted.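 The calls were made as follows: active = growth inhibition above about 58% in most replicates (limit read from the data, passing the limit was not always enough); inconclusive = exactly half the replicates above a set limit; inactive = most replicates below a set limit.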 The sample as a whole holds a higher share of actives than the screen did.

The assay in a line: Candida growth reduction under fluconazole – CaCi-2 strain, Alamar Blue fluorescence, primary screen (AID 1979).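 Also: all wells also contain fluconazole at 8 µg/ml as a sub-toxic cotreatment; 0% = median of DMSO wells and 100% = median of geldanamycin control wells.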 The settings on record: C. albicans CaCi-2 (fluconazole-resistant clinical isolate) + fluconazole, 48 h, hits give high values, concentration not given here.
Turning to `O=C(N/N=C/c1ccc2c(c1)OCO2)c1ccc(Cn2cc([N+](=O)[O-])cn2)o1`, the growth inhibition was -1.68% (inactive).
Take `CN(/C(=N/S(=O)(=O)c1cccs1)c1ccccc1)c1ccc(O)cc1`: the growth inhibition was 117% (active).
As for `O=C(c1ccc(Cl)s1)N(Cc1nnc(-c2ccccc2Cl)o1)C1CC1`, the figure is -12.7% (inactive); as for `Cc1nnc(N/N=C/c2cccs2)[nH]c1=O`, -0.996% (inactive).
In the case of `COC(=O)Cc1[nH]n(-c2nc3ccccc3s2)c(=O)c1C(C)=Nc1ccc(OC)cc1`, the growth inhibition is 5.2% (inactive).
The same measure for `Cc1ccc(N=C2SCCCN2C(=O)c2cccc(N3C(=O)CCC3=O)c2)cc1Cl`: -7.25% (inactive); for `COc1ccc(C(=O)NCCCN2CCOCC2)cc1Br`: -0.331% (inactive).
The same measure for `COc1ccccc1C(=O)COC(=O)CSCC(=O)Nc1cc(C)on1`: 0.143% (inactive).
Turning to `CC1CCCN(S(=O)(=O)c2ccc(C(=O)Nc3nnc(-c4ccncc4)o3)cc2)C1` (centres undefined), the growth inhibition is 18.1% (inactive).
As for `CC(=O)c1cnc(SCCN2C(=O)c3ccccc3C2=O)nc1C`, the figure is -3.43% (inactive).
For the molecule `CCOc1ccc(CCNC(=O)COC(=O)c2c(OC)cccc2OC)cc1OCC`, the growth inhibition was 8.5% (inactive).
As to `NC1=NC(c2ccc([N+](=O)[O-])cc2)N(c2ccc(F)cc2)C(N)=N1` (centres undefined), the growth inhibition is -2.27% (inactive).
Take `O=S(=O)(/N=C(/Nc1ccccc1)c1ccccc1)c1cccs1`: the growth inhibition was -39.8% (inactive).
The same measure for `Cc1cc(C)nc(N/N=C/c2ccc([N+](=O)[O-])o2)n1`: 11.2% (inactive); for `Cc1cccnc1NC(=O)c1cccc(S(=O)(=O)N2CCN(c3ccc(F)cc3)CC2)c1`: -15.4% (inactive).
The same measure for `NC(N)=N/N=C/c1ccc(OCc2ccc(Cl)cc2Cl)cc1`: 123% (active).
On to `CCc1nnc(NC(=O)CCC(=O)O)s1`, for which the growth inhibition was -5.2% (inactive).
The same measure for `Cc1c(CCOC(=O)c2cc([N+](=O)[O-])ccc2Cl)sc[n+]1CCCCS(=O)(=O)[O-]`: -13.2% (inactive); for `CCOc1ccc(-n2c(O)c(/C=N/Nc3nc(C)cc(C)n3)c3ccccc3c2=O)cc1`: 113% (active); for `CC(C)C(=O)Nc1cccc(NC(=S)NC(=O)C(c2ccccc2)c2ccccc2)c1`: 50.4% (inactive).
`Cc1nnc(N/N=C/c2ccccn2)[nH]c1=O`: the growth inhibition is 102% (active).
As to `COc1ccc(C2=NN(C(C)=O)C(c3ccccc3)C2)cc1` (centres undefined), the growth inhibition is -6.81% (inactive).
As for `COc1cc(C2NC(=O)NC(c3ccccc3)=C2C(C)=O)c(Br)cc1OCC(N)=O` (centres undefined), the figure is 6.65% (inactive); as for `Cc1ccc(NS(=O)(=O)c2ccc(C)c(NC(=O)COc3ccc4ccccc4c3)c2)c(C)c1`, 31.8% (inactive); as for `Nc1nonc1-n1nnc(C(=O)N/N=C/c2cc(Br)ccc2O)c1CSC1=NCCS1`, 90.5% (active).
As for `Cc1cccc(NS(=O)(=O)c2ccc(C(=O)NCC(C)(C)N3CCOCC3)cc2)c1C`, the figure is -3.65% (inactive).
With `COc1ccc(-n2cnnc2SCC(=O)Nc2cccc(S(N)(=O)=O)c2)cc1`, the growth inhibition was -1.9% (inactive).
For the molecule `COc1cc(/C=N/NC(=O)c2cc(-c3ccccc3C)nc3ccccc23)cc(OC)c1O`, the growth inhibition is 32.7% (inactive).
The same measure for `CCOc1cc(N2CCOCC2)c(OCC)cc1NC(=O)c1cc(C)nc2ccccc12`: -4.82% (inactive).
As for `CC(NS(=O)(=O)c1ccc(Br)cc1)C(=O)NCC1CCCO1` (centres undefined), the figure is -9.65% (inactive); as for `Brc1cnc2ccccc2c1N1CCCCC1`, 0.784% (inactive); as for `Cc1cccc(NC(=O)c2ccc([N+](=O)[O-])o2)c1`, 83.3% (active).
As for `O=C(Nc1cccc(-c2nc3ccccc3[nH]2)c1)c1ccc(C(=O)Nc2cccc(-c3nc4ccccc4[nH]3)c2)cc1`, the figure is -12.9% (inactive); as for `CCOc1cc(N2CCOCC2)c(OCC)cc1NC(=O)COc1cccc(Cl)c1`, 18.5% (inactive).
On to `Cc1ccnc(NC(=O)CNC(=O)c2ccccc2)c1`, for which the growth inhibition is -1.64% (inactive).
As for `Cc1ccc(N2CC(C(=O)Nc3cc(Cl)ccc3-n3cncn3)CC2=O)cc1` (centres undefined), the figure is -4.63% (inactive).
For `CC1=NNC(=O)C1Cc1c(Cl)cccc1Cl` (centres undefined), the growth inhibition is -0.631% (inactive).
As for `COc1ccc(-n2nnnc2-c2nc3ccccc3s2)cc1`, the figure is -12.1% (inactive); as for `O=C(/C=C/c1ccco1)Nc1cccc(-c2nc3ccccc3[nH]2)c1`, 91.5% (active).
With `CN(C(=O)CC(NC(=O)c1ccccc1)(c1ccccc1)c1ccccc1)c1ccccc1`, the growth inhibition is 91.8% (active).
As for `COc1ccc(NC(=O)c2cc(-c3ccc(C)cc3)on2)cc1`, the figure is 2.77% (inactive); as for `COc1cccc(C(=O)NNC(=O)/C=C/c2ccccc2)c1`, -14.4% (inactive).
For `CC(=O)c1nn(-c2ccc(C)cc2)cc1C(=O)c1cccc(Br)c1`, the growth inhibition is -5.17% (inactive).
As for `CC(C)Oc1ccc(S(=O)(=O)N2CCOCC2)cc1NC(=O)C1CSC2(C)CCC(=O)N12` (centres undefined), the figure is -0.702% (inactive).
The same measure for `COC(=O)c1ccc(SCc2ccccc2)nc1`: 13.7% (inactive); for `O=C(N/N=C/c1ccccn1)c1cccnc1`: 6.91% (inactive).
The same measure for `COc1cccc(C(=O)NNC(=O)c2cccc(F)c2)c1`: -10.7% (inactive).
For the molecule `NNC(=O)C1CCCn2c1nc1sc3c(c1c2=O)CCCC3` (centres undefined), the growth inhibition is 2.28% (inactive).
As for `CCOC(=O)c1c(-c2ccccc2)oc2cc(Br)c(O)c(C=O)c12`, the figure is 99.6% (active); as for `Cc1ccc(NN=C2C(=O)OC(C)(C)OC2=O)c(C)c1`, -5.58% (inactive); as for `CSCc1nnc(NC(=O)c2ccc(S(=O)(=O)N3CCCCC3C)cc2)o1` (centres undefined), 8.82% (inactive).
Turning to `O=C(Nc1ccccc1F)c1ccc2c(c1)OCO2`, the growth inhibition is -5.7% (inactive).
As for `CCOc1ccc(-c2cc(C(=O)N/N=C/c3ccc(O)cc3)c3ccccc3n2)cc1`, the figure is 10.7% (inactive); as for `O=C(Nc1ccccc1Cl)/C(Cl)=C(\Cl)S(=O)c1ccccc1` (centres undefined), 81.7% (active); as for `CC1CCC(NC(=O)CNC(=O)c2ccc3ccccc3c2)CC1` (centres undefined), 4.42% (inactive).
As for `Cc1cccc(NC(=O)CSC(N)=O)c1C`, the figure is 91.9% (active).
Regarding `CCOC(=O)C1=C(c2ccccc2)NC(=O)NC1c1cc(OCC)c(O)c([N+](=O)[O-])c1` (centres undefined), the growth inhibition is 38% (inactive).
As for `COc1ccc(S(=O)(=O)NCCCc2ccccc2)cc1`, the figure is -3.19% (inactive); as for `O=C(N/N=C/c1cc([N+](=O)[O-])ccc1O)/C(=C\c1cccs1)NC(=O)c1ccccc1`, 116% (active); as for `CC(=O)Nc1ccc(C(=O)Nc2cccc(S(=O)(=O)NC3=NCCC3)c2)cc1`, 3.58% (inactive).
As for `Cc1ccc(NNC(=O)c2cccs2)cc1Cl`, the figure is 94.7% (active).
In the case of `COC(=O)N/N=C/c1c[n+]([O-])c2ccccc2[n+]1[O-]`, the growth inhibition is 12.4% (inactive).
Consider `COc1ccccc1N1CCN(C(=O)c2cc(=O)c3cc(C)cc(C)c3o2)CC1`, for which the growth inhibition was 4.61% (inactive).
The same measure for `CCOc1ccc(NC(=O)NNC(=O)c2ccc(Cl)cc2Cl)cc1`: 0.808% (inactive).
As for `S=c1[nH]nc(-c2cccs2)n1/N=C/c1cccs1`, the figure is 78.7% (active); as for `Cc1nc(-c2ccc(Cl)cc2)sc1C1(C)CC(c2ccc(Br)cc2)=NO1` (centres undefined), 1.65% (inactive); as for `Nc1nonc1-n1nnc(C(=O)N/N=C/c2ccccc2O)c1CN1CCCC1`, -25.8% (inactive).
The same measure for `C/C(=N\NC(=O)CC(C)C)c1c(C(F)(F)F)[nH]n(-c2nc3ccccc3s2)c1=O`: 8.15% (inactive); for `COc1cc(NS(=O)(=O)c2ccc3ccccc3c2)c2ncccc2c1`: 89.3% (active).
In the case of `COc1cccc(C(=O)NNC(=O)c2ccccc2Br)c1`, the growth inhibition is 110% (active).
As for `Cc1c(CCC(=O)O)c(=O)oc2c(C)c(OCc3ccccc3Cl)ccc12`, the figure is 16.4% (inactive); as for `O=C(N/N=C/c1ccc(O)cc1)/C(=C/c1ccc([N+](=O)[O-])cc1)NC(=O)c1ccccc1`, 1.1% (inactive).
In the case of `OC(CNCCc1ccc(Cl)cc1Cl)COc1ccccc1` (centres undefined), the growth inhibition is 7.1% (inactive).
As for `Cc1ccc(SCC(=O)Nc2nncs2)cc1`, the figure is -2.98% (inactive); as for `O=[N+]([O-])c1ccc(N/N=C/c2ccccc2)cc1`, -28.5% (inactive).
Turning to `CSc1ccccc1NC(=O)C(C)N1C(=O)c2ccccc2S1(=O)=O` (centres undefined), the growth inhibition is 2.61% (inactive).
The same measure for `O=C(CSC1=NS(=O)(=O)c2cc(F)ccc2N1)Nc1ccccc1F`: 5.53% (inactive); for `Cc1ccc(NC(=O)CN(C)C(=O)Cn2nnc(-c3ccccc3)n2)cc1`: -6.13% (inactive); for `Cc1cc(Nc2ccc(C(=O)N3CCCCC3)cc2)c2cccc(C)c2n1`: 2.84% (inactive).
As for `Cn1c(NN)nc2sc3c(c2c1=O)CCC3`, the figure is 87.2% (active).
As for `CCn1c(=O)c([N+](=O)[O-])c(NCc2ccc3c(c2)OCO3)c2ccccc21`, the figure is 18.7% (inactive); as for `Nc1ccc(SCCN2C(=O)c3ccccc3C2=O)cc1`, 103% (active); as for `COc1ccc(/C=C(/NC(=O)c2ccc(C)cc2)c2nc3ccccc3[nH]2)cc1OC`, 23.2% (inactive).
As to `CC12CCC(C(=O)N(c3cccc(Cl)c3)C1=O)C2(C)C` (centres undefined), the growth inhibition was -3.94% (inactive).
Regarding `O=C1c2ccccc2C(=O)c2c1cccc2N1CCN(C/C=C/c2ccccc2)CC1`, the growth inhibition was 8.05% (inactive).
Turning to `CCc1ccccc1NC(=O)c1cc(-c2ccc3c(c2)OCO3)on1`, the growth inhibition was -0.103% (inactive).
As for `CSCCC(NS(=O)(=O)c1ccc(C)cc1)C(=O)NCCc1c[nH]c2ccccc12` (centres undefined), the figure is -6.21% (inactive); as for `Cc1nc2ccccc2nc1N/N=C/c1ccc(O)cc1O`, 10.5% (inactive).
As for `CCN(CC(=O)Nc1cc(Cl)ccc1C)C(=O)Cn1c(=O)cnc2ccccc21`, the figure is -1.02% (inactive).
As for `COc1ccc(OC)c(Nc2nc(-c3ccc(O)c(O)c3)cs2)c1`, the figure is 97.8% (active); as for `CCOC(=O)c1c(-c2ccccc2)oc2cc(Br)c(O)cc12`, 15.1% (inactive).
On to `Oc1ccccc1CN1CCN(C(c2ccccc2)c2ccccc2)CC1`, for which the growth inhibition was -4.19% (inactive).
With `O=C(NCCC1CCCCN1S(=O)(=O)c1cccs1)C(=O)Nc1ccc(F)cc1F` (centres undefined), the growth inhibition is 7.39% (inactive).
The same measure for `Cc1ccc(N(C(=O)CNC(=O)c2ccco2)C(C(=O)NC2CCCC2)c2ccncc2)cc1` (centres undefined): -17% (inactive).
